# Measured values as given in PubChem BioAssay AID624414 (National Center for Advancing Translational Sciences (NCATS), 2012).
# In all, about 410,000 compounds went through this assay and about 480 (0.12%) were called active. Rule as the data show it: active = activation above about 50%; inconclusive = mostly about 30% to 49%; inactive = weaker than that. The entries come from a sample that favours actives as a whole.
# Biological target: Mucolipin-1 (Homo sapiens) (UniProt Q9GZU1)
# Assay: qHTS for Agonists of the Human Mucolipin Transient Receptor Potential 1 (TRPML1); also: 0% is about no effect
# Conditions: TRPML1-expressing cells, Ca2+ dye fluorescence, FDSS; hits give high values
# From the text: Mutations of human Mucolipin transient receptor potential 1 (TRPML1) cause type IV mucolipidosis (ML4), a devastating neurodegenerative disease in young children. […] Currently, there is no treatment for ML4. […] Under physiological conditions, TRPMLs regulate membrane trafficking by transducing information about PI(3,5)P2 levels into changes in juxtaorganellar Ca2+, thereby triggering membrane fusion/fission events in the late endocytic pathways (endolysosomal trafficking). In addition, TRPML1 mediates release of Fe2+ from late endosomes and lysosomes, which is essential for cellular iron metabolism. Thus, impaired ion (Ca2+ and Fe2+) homeostasis underlies lysosomal dysfunction and ML4 phenotypes. In ML4 cells, the problem is twofold. First, defective Ca2+-dependent membrane trafficking due to TRPML1-deficiency causes accumulation of lipids and other bio-materials in the lysosome. The second strike comes from the lysosomal iron overload (due to impairment of TRPML1's Fe2+ conductivity), which converts the accumulated materials into the nondegradable (resistant to lysosomal degradation) lipofuscin (also called aging pigment) in the lysosome. Lipofuscin accumulation dramatically compromises the functions of lysosomes.
# Niemann-Pick type C (NPC) disease is another lysosome storage disease (LSD) with severe neurodegeneration during the childhood. Currently, there is no cure for NPC. […] Thus, TRPML1 is likely to be an essential regulator of lysosome ion homeostasis. We specifically hypothesize that stimulating TRPML1's Fe2+/Ca2+ channel activity in the lysosome using synthetic agonists can alleviate neurodegeneration associated with ML4 or NPC.
# To this end, a high throughput screen was developed in a miniaturized format to screen against the Molecular Libraries Small Molecule Repository (MLSMR) to find small molecules that act either as inhibitors or agonist against the TRPML1 channel.
# NIH Chemical Genomics Center [NCGC]
# NIH Molecular Libraries Probe Centers Network [MLPCN]
# Assay Submitter (PI): Haoxing Xu, University of Michigan Ann Arbor
# TRPML1-DL cells are dissociated from flasks, counted and, brought up to a density of 500,000 cells per mL of media containing a 1X Tet inducer. Using a Multidrop Combi, 3uL of this cell solution is dispensed to each well of a 1536 TC treated, black, clear bottom hi base plate for a final cell density of 1,500 cells per well. The assay plates are incubated overnight (approximately 16 hours) at 37 degrees C and 5% CO2. Using a Multidrop Combi, 2uL of ABD Ca8 no wash dye plus quencher is added to each well. The assay plates incubate at room temperature in the dark for 45-90 minutes. The assay plate is read on the FDSS using the following protocol: 10 second baseline read, 23nL of compounds and controls are added using 1536 pintool, agonist read for 110 seconds, 1 uL EC80 addition (4uM final 54-4 diluted in media), antagonist read for 110 seconds.
# Sequence of Mucolipin-1 (Homo sapiens) (Q9GZU1 whole entry, looked up): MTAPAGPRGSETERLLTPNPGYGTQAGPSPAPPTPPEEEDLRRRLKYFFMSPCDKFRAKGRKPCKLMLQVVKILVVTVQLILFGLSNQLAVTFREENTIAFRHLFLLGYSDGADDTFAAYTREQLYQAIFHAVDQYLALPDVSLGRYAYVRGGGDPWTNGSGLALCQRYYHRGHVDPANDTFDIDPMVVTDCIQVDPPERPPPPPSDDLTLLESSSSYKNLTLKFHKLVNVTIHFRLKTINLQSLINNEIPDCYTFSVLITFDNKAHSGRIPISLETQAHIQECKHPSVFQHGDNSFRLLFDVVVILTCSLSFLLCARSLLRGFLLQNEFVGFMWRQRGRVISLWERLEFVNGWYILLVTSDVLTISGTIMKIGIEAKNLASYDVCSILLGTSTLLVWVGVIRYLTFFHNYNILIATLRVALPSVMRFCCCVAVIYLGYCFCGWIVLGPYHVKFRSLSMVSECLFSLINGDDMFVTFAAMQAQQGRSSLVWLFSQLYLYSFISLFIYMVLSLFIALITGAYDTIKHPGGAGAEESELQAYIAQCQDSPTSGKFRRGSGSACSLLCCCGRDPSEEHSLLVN
row,SMILES,activation
1,Cn1nnnc1SCC(=O)N1CCN(C(c2ccccc2)c2ccccc2)CC1,2% (inactive)
2,COc1ccc(C(=O)c2oc3ccccc3c2NC(=O)COc2cccc(C)c2)cc1,-0.131% (inactive)
3,CCCCOc1ccc(C(=O)NO)cc1,-0.809% (inactive)
4,Cc1cccc(-n2ncc(C(=O)N3CCc4ccccc4C3)c2C2CCN(C(=O)OC(C)(C)C)CC2)c1,0.364% (inactive)
5,CCCc1cc(=O)n2[nH]c(NCc3ccc(CC)cc3)nc2n1,-0.211% (inactive)
6,CC(C)c1ccc(NC(=O)Cn2nnc(C(=O)NCCc3ccccc3)c2N)cc1,1.91% (inactive)
7,Nc1ccc(/C=C/c2ccnc3ccccc23)c([N+](=O)[O-])c1,17.6% (inactive)
8,CCN(CC)c1ccc(/C=C/c2c(C)cnc3ccc(C)cc23)cc1,11.4% (inactive)
9,C[N+]1(CC(=O)c2cccs2)CCOCC1,-0.317% (inactive)
10,Nc1nc(N)c(N=O)c(N)n1,-0.147% (inactive)
11,CCOC(=O)c1ccc(NC(=O)CC2C(=O)N(c3ccccc3)C(=O)N2Cc2cccs2)cc1 (centres undefined),0.378% (inactive)
12,CCC(=O)N(Cc1ccccc1)c1ccccn1,-0.645% (inactive)
13,O=C(CSc1ncc(-c2ccccc2)[nH]1)Nc1ccc(F)cc1F,2.97% (inactive)
14,CCC(=O)N1CCc2cc(Br)cc(S(=O)(=O)CCC(=O)NCCc3ccc(OC)c(OC)c3)c21,-0.301% (inactive)
15,COc1cc(OC)c(NC(=O)Cc2ccc(-n3c(C)nc4cccnc43)cc2)cc1Cl,2.46% (inactive)
16,Cc1ccc(CNC(=O)c2ccccc2CCc2ccccc2)cc1,0.628% (inactive)
17,Cc1c(CCO)sc[n+]1CC(=O)c1ccc2ccccc2c1,-0.38% (inactive)
18,CCOC(=O)CC1C(=O)NCCN1c1nc2c(C)cccn2c(=O)c1/C=C1\SC(=S)N(C(C)CC)C1=O (centres undefined),71% (active)
19,CCc1ccc(C2CC(=O)c3c([nH]c(C(=O)OCc4ccc(C)cc4)c3C)C2)cc1 (centres undefined),1.69% (inactive)
20,COc1ccccc1N1CCN(c2ncnc3onc(-c4ccc(F)cc4)c23)CC1,0.772% (inactive)

row,SMILES,activation
1,C=CCCN(C(Cc1ccccc1)C(=O)OC)S(=O)(=O)c1cc(Br)ccc1Br (centres undefined),2.52% (inactive)
2,CSc1n[nH]c(-c2ccco2)n1,-0.16% (inactive)
3,CN(C)c1ccc(/C=C/C=C/c2ccnc3ccccc23)cc1,52.7% (active)
4,CCOC(=O)N1CCC(NC(=O)c2cnn(-c3cccc(C)c3)c2C2CCN(C(=O)OC(C)(C)C)CC2)CC1,0.0606% (inactive)
5,CCC(C)N(c1ccc(/C=C/c2ccnc3ccccc23)cc1)C(C)CC (centres undefined),18.2% (inactive)
6,COc1cc2nc(C#Cc3nc4cc(OC)c(OC)cc4[nH]3)[nH]c2cc1OC,-0.266% (inactive)
7,O=C1CCC[C@@H]2C[C@@]3(C[C@@H]4CCN1[C@H]24)Nc1ccccc1NC3=NCc1ccccc1,0.0295% (inactive)
8,CN(C)c1ccc(/C=C/c2sc3ccccc3[n+]2C)cc1,-0.317% (inactive)
9,CN(C)c1ccc(/C=c2\[nH]c(=O)/c(=C/c3ccc(N(C)C)cc3)[nH]c2=O)cc1,0.206% (inactive)
10,Cc1cccc(-n2ncc(C(=O)N3CCN(c4ccc(Cl)cc4)CC3)c2C2CCN(C(=O)OC(C)(C)C)CC2)c1,51.3% (active)
11,CC1(C)CC(=O)c2cc(C(=O)NCc3ccccc3)c(=O)[nH]c2C1,-0.38% (inactive)
12,O=C(Nc1ccc2nc(SCC(=O)N3CCCc4ccccc43)sc2c1)c1ccc(Cl)cc1,1.16% (inactive)
13,COc1ccc(C(=O)Nc2nonc2-c2ccc(OC)c(OC)c2)cc1Cl,2.17% (inactive)
14,CN(C(=N)N)c1ccc(/C=C2\C=Cc3ccccc32)cc1,-0.285% (inactive)
15,COc1cc(NS(=O)(=O)c2cccs2)cc(OC)c1,-1.48% (inactive)
16,CN(C)c1ccc(/C=C2\C=Cc3ccccc32)cc1Br,0.0951% (inactive)
17,CN(C(=O)CN(CCO)CC(=O)N(C)C(C)(C)Cc1ccccc1)C(C)(C)Cc1ccccc1,51.2% (active)
18,CCCCSc1ncnc2c1sc1nc(N3CCOCC3)c3c(c12)CCCC3,0.201% (inactive)
19,Cc1ccc(C=O)cc1Cl,-0.475% (inactive)
20,O=[N+]([O-])c1ccc(/C=C/c2ccc3cccnc3c2)cc1,-0.507% (inactive)

row,SMILES,activation
1,COc1cc2nc(N3CCCN(C)CC3)nc(NC3CC3)c2cc1OC,-0.539% (inactive)
2,O=C(Nc1ccc([N+](=O)[O-])cc1)c1cnn2c1NC(=C1CC1)C=C2C(F)F,-0.353% (inactive)
3,COc1ccc(-c2cc(C(=O)Nc3sc4c(c3C(N)=O)CCCC4)no2)cc1,0.03% (inactive)
4,CCCN1CCC(=O)N(C(CSc2ccc(C)cc2)Cc2ccccc2)CC1 (centres undefined),1.24% (inactive)
5,NC(=O)c1ccc(NC(=O)COC(=O)C(Cc2ccccc2)NC(=O)c2ccccc2)cc1 (centres undefined),4.33% (inactive)
6,CN(C)c1ccc(/C=N\Nc2ccc([N+](=O)[O-])cc2[N+](=O)[O-])cc1Cl,-0.0634% (inactive)
7,CC(C)(C(=O)NO)c1ccccc1,-0.108% (inactive)
8,O=C(NC1CC(=O)N(c2ccc(F)cc2)C1)c1cccs1 (centres undefined),-0.226% (inactive)
9,C(=Nc1ccc(/C=C/c2ccnc3ccccc23)cc1)c1cc2c3c(c1)CCCN3CCC2,1.62% (inactive)
10,O=C(C[n+]1ccncc1)c1ccc2c(c1)CCCC2,-0.708% (inactive)
11,Cc1ccc(Cl)cc1N(C)C(=O)C1CCCN(c2ncnc3onc(-c4ccc(F)cc4)c23)C1 (centres undefined),0.938% (inactive)
12,O=C(/C=C(O)/C=C/c1ccc(O)cc1)/C=C/c1ccc(O)cc1,80.8% (active)
13,Oc1ccc(Cl)cc1C1C=C(c2ccc3c(c2)OCO3)NC(c2c(F)cccc2Cl)N1 (centres undefined),0.805% (inactive)
14,COc1ccc(/C=C/c2ccccn2)cc1OC,-0.792% (inactive)
15,CN(C)c1ccc(C=Nc2ccc(/C=C/c3ccnc4ccccc34)cc2)cc1,1.17% (inactive)
16,C(=Nc1ccc(/C=C/c2ccnc3ccccc23)cc1)Nc1ccc(/C=C/c2ccnc3ccccc23)cc1,8.34% (inactive)
17,COc1cccc(C(=O)c2sc3nc(-c4ccccc4)cc(C(F)(F)F)c3c2N)c1,98.2% (active)
18,Cc1cccc(-c2nnc(SC(C)C(=O)Nc3ccccc3)n2C)c1 (centres undefined),-0.995% (inactive)
19,Cc1cc[n+](C2CCCCC2)cc1,3.69% (inactive)
